Inconclusive results are not listed. A number with no mark means an inactive call. Activity calls are given as the source filed them. Calls come from the whole dose curve; as a rule, active = well fitted activation curve with a large enough effect; inconclusive = small, poorly fitted or top-dose-only effect; inactive = no such curve, though single readings can be large or run the other way.

Consider 36 compounds from PubChem BioAssay AID493192 (National Center for Advancing Translational Sciences (NCATS), 2011).
Potency is the fitted concentration of half-maximal effect.

The test in a line: qHTS Assay for Identifying a Potential Treatment of Ataxia-Telangiectasia: Hit Validation. For activity change, positive = activation: 0% is about no effect.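 Note: phospho-KAP1 level by AlphaLISA as a proxy for ATM-like kinase activity.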 Conditions: Ataxia-telangiectasia cell-based hit validation qHTS, in ATM-null A-T patient fibroblasts; series mostly up to 76.9 µM; activity change, positive = activation: at the top concentration. The procedure, abridged: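 hTERT-immortalized A-T patient fibroblasts (F2112) were dosed at up to 76.7 uM final for 60 min at 37C. After a further 30 min incubation, cells were lysed, and phospho-KAP1 was detected by AlphaLISA after 6 hr at 25C.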
For orientation: qHTS replaces the single test concentration by a dilution series.
For the compound `O=C(Nc1ccc(N2CCCC2)cc1)c1ccc(Cl)cc1Cl`, the “activity change, positive = activation” value is -10.5%. As to `O=C(C[n+]1cccc2ccccc21)c1ccc(NC(=O)c2ccccc2)cc1`, the “activity change, positive = activation” value was 0.803%.

On to `O=C(O)c1ccc(/C=C/c2nc3ccccc3c(=O)[nH]2)cc1`, for which the “activity change, positive = activation” value was 21%. Still for that read-out and setting: then `COc1ccc(N(C)S(=O)(=O)c2cccc(C(=O)OCC(=O)NCc3ccccc3OC)c2)cc1`, with 37.1%; and `CN(C)S(=O)(=O)c1ccc(NC(=O)c2ccc([N+](=O)[O-])cc2)cc1`, with 1.74%. For `Cc1ccc(NC(=O)CSc2nnc([C@H](C)NC(=O)OC(C)(C)C)o2)c(C)c1`, the Potency was 26 µM (active). On to `Cc1nc(SCC(=O)Nc2cc(C(N)=O)cc(C(N)=O)c2)c2c(C)c(C)sc2n1`, for which the “activity change, positive = activation” value is 1.61%. `CCOc1ccc(C(=O)NC(=S)Nc2cccnc2)cc1[N+](=O)[O-]`: the “activity change, positive = activation” value was 19.7%.

On to `CC(C)c1ccc(C(C(=O)NC2CCCCC2)N(C(=O)c2ccccn2)c2cccnc2)cc1` (stereo unspecified), for which the “activity change, positive = activation” value was 16%. Same read-out and setting: then `O=C(O)CCCC(=O)N1N=C(c2ccccc2)CC1c1cccs1` (stereo unspecified), with 3.85%; and `COc1ccc(-n2c(C)cc(=O)[nH]c2=O)cc1`, with 4.86%; and `Cc1oc2ccc(OCc3ccc(Br)cc3)cc2c1C(=O)O`, with -13.3%. `O=C1CN(C(=O)NCC(=O)N[C@H](C(=O)O)c2ccccc2)c2ccccc2N1`: the “activity change, positive = activation” value was -3.5%. With `N#CCN1C(=O)C(=O)N(Cc2cccc(Cl)c2)C1=O`, the “activity change, positive = activation” value was 0%. Still for that read-out and setting: then `Cc1nn(C)c(Cl)c1CN1CCN(C2CCCC2)C(CCO)C1` (stereo unspecified), with 4.2%. `CCn1nc(C)c(/C=N/NC(=O)Cn2cncn2)c1C`: the “activity change, positive = activation” value is 14.2%.

`C=CCC(CC)C(=O)NC(=O)N1CCCc2ccccc21` (stereo unspecified): the “activity change, positive = activation” value is 1.61%. `O=C(Nc1cccc([N+](=O)[O-])c1)N1CCCc2ccccc21`: the “activity change, positive = activation” value is -2.8%.

In the case of `O=C(CSc1ccccn1)N/N=C/C=C/c1ccccc1`, the “activity change, positive = activation” value was 0.699%.

Take `C(=N\Nc1ccccn1)/c1c[nH]c2ccccc12`: the “activity change, positive = activation” value was 5.21%. Same read-out and setting: then `CCCc1nn(C)c(C(=O)Nc2ccc(C(C)(C)C)cc2)c1Cl`, with 18.9%. As for `COc1cccc(/C=N/NC(=O)c2cc3cc([N+](=O)[O-])ccc3s2)c1O`, the Potency was 51.9 µM (active). `COc1ccc(-c2cc(C(F)(F)F)c(C#N)c(SCC(=O)O)n2)cc1OC`: the “activity change, positive = activation” value is -6.83%. As to `O=C(Nc1ccccc1Oc1ccccc1)c1cccs1`, the Potency was 41.2 µM (active). In the case of `O=C(O)c1ccc(C2Nc3ccccc3C(=O)N2Cc2ccccc2)cc1` (stereo unspecified), the “activity change, positive = activation” value was -4.55%. Take `CNC(=O)c1ccc(-c2cc3onc(-c4ccccc4)c3c(=O)n2C)cc1`: the “activity change, positive = activation” value was 15.7%. Same read-out and setting: to `Clc1cccc(Cl)c1CSc1nnc(-c2ccncc2)s1` belongs 17.4%; to `CC(C)(CN1CCN(c2ccccc2)CC1)NS(=O)(=O)c1ccccc1`, -6.25%; to `O=C1NC(=Nc2ccccc2)CS1`, 12.2%. As to `COc1ccc2c(c1)cc(C(=O)N[C@H](C(=O)N1CCC(C(=O)O)CC1)C(C)C)n2C`, the “activity change, positive = activation” value was 1.2%. The same measure, in the same setting: to `N#Cc1c2c(c(-n3cnc4ccccc43)n3c1nc1ccccc13)CCC2` belongs -17.4%; to `Cc1ccc(C(=O)Nc2sc3c(c2C(=O)O)CCCCC3)o1`, 11.1%. `COc1ccc(C(CNC(=O)C(Cc2ccccc2)NC(N)=O)N(C)C)cc1` (stereo unspecified): the “activity change, positive = activation” value was 14.7%. As to `COc1ccccc1Nc1nc(NCCCN(C)C)nc(N)c1[N+](=O)[O-]`, the “activity change, positive = activation” value was 19.3%. For the compound `CCOC(=O)C1=C(O)C(=O)N(Cc2ccccc2)C1`, the “activity change, positive = activation” value is -8.74%. In the case of `N#C/C(=C/c1ccc(F)cc1)C(N)=S`, the “activity change, positive = activation” value was 21.9%.
